The record followed here is PubChem BioAssay (Tox21).

Inconclusive results are not listed. Where a call stands in place of a potency, no number is given. Calls of active or inactive are those of the source. The call rests on the fitted dose curve.
Potency means the concentration at half of the fitted maximal effect.

Chain of Beta-2 adrenergic receptor (Homo sapiens) (P07550 whole entry, looked up): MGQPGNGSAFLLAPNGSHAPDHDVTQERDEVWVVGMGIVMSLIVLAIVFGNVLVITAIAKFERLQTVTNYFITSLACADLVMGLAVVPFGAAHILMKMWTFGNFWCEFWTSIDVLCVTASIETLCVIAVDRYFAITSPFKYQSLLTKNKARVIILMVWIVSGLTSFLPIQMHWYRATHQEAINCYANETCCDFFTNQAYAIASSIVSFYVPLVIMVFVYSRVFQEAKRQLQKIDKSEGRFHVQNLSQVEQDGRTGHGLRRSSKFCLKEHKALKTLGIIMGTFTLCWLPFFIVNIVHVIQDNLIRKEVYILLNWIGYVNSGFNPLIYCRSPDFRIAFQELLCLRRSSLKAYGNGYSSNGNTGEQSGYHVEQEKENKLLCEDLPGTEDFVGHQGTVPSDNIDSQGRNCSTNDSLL

For the assay, the target named is Beta-2 adrenergic receptor (Homo sapiens) (UniProt P07550). Briefly: Adrenergic beta2 receptor (ADRB2) small molecule antagonists, cell-based qHTS assay (AID 1963592). Further: nearly all actives have a fitted effect of over 50% in size. As to conditions: CHO-ADRB2 cells, isoproterenol-stimulated cAMP HTRF ratio, 0.5 h; series mostly up to 92.4 µM; activity change, negative = inhibition: at the top concentration. From the text:
U.S. Tox21 Program National Center for Advancing Translational Sciences [NCATS] Division of Preclinical Innovation [DPI] U.S. Environmental Protection Agency [EPA] National Institutes of Environmental Health Sciences [NIEHS] National Toxicology Program [NTP] U.S. Food and Drug Administration [FDA] Tox21 Assay Overview: Beta adrenergic receptors (Beta-ARs) belong to the G-protein coupled receptor (GPCR) superfamily, includes three subtypes - beta1, beta2, and beta3. Beta1-AR is the predominant receptor subtype expressed in the heart, and beta2-AR is expressed in the kidney, lung, blood vessel and in the heart, and beta3 is found in the adipocytes. Beta1 and 2 ARs couple to Gs protein and elevate cyclic adenosine mono phosphate (cAMP), which activates protein kinase A and leads to the downstream signaling responsible for the physiological actions. Beta-AR agonists or antagonists are the most prescribed therapeutic agents for heart failure and asthma, and these were one of the first target receptors for the rational drug design. Tox21 10K compound library was screened using the cAMP-Gs dynamic assay (Cisbio Bioassays, Shelton, CT) to identify agonists/antagonists of the Gs-coupled human adrenergic, beta2 receptor (ADRB2) in the CHO-ADRB2 cell line (Codex BioSolutions, Inc. Gaithersburg, MD), which stably over-expresses ADRB2. The principle of cAMP-Gs dynamic assay is based on HTRF technology, which facilitates the fluorescence resonance energy transfer (FRET) between donor Europium cryptate and acceptor d2-labeled cAMP. The cAMP generated within cells competes with the red acceptor, d2-labled cAMP, for binding to the monoclonal anti-cAMP-cryptate (Europium donor). An increase in intracellular cAMP leads to the disruption of FRET signal, and the signal is inversely proportional to the cAMP concentration. Propranolol HCl (Sigma-Aldrich, St. Louis, MO) was used as a positive control in the screening.
Tox21 Assay Protocol Summary: CHO-ADRB2 cells were dispensed at 1,000/well in 4uL assay medium into white/solid 1536-well plates (Greiner Bio-One North America Inc., Monroe, NC) using a Multidrop Combi dispenser (ThermoFisher Scientific, Waltham, MA). The assay plates were incubated at 37C and 5% CO2 for an overnight (18-20hr). Then positive control and test compounds dissolved in DMSO were transferred to the assay plates at 23nL using a Pintool station (Wako, San Diego, CA). Following the compound and positive control transfer, 1uL agonist-stimulation mix containing 1nM Isoproterenol HCl, 100uM IBMX and 25uM Ro-20-1724 was added to each well of the assay plates using BioRAPTR Flying Reagent Dispenser (FRD, Beckman Coulter, Brea, CA). The assay plates were incubated at room temperature for 0.5hr. Then 2.5ul each d2-labled cAMP and anti-cAMP-cryptate solutions were added separately to each well of the assay plates using an FRD and the assay plates were incubated at room temperature for 1hr. The fluorescence signal was measured at two different wavelengths (665nm and 615nm) using an Envision plate reader (Perkin Elmer, Shelton, CT). Data were expressed as the ratio of 665 nm/615 nm.
(In general: Quantitative high-throughput screening tests each substance at several concentrations.)
Turning to `C=CCOC(=O)CC(C)C`, the Potency result was “inactive”. On to `C/C=C/c1ccc(OC)cc1`, for which the Potency entry is “inactive”.

As for `Oc1ccc(O)cc1`, the Potency result is “inactive”. Still for that read-out and setting: as for `NC(=O)N/N=C/c1ccc([N+](=O)[O-])o1`, the entry is “inactive”. Consider `CC(O)COCC(C)O` (stereo not given), for which the Potency result is “inactive”. In the case of `O=Cc1ccccc1O`, the Potency result was “inactive”. On to `Oc1ccc(Cl)cc1Cc1cc(Cl)ccc1O`, for which the Potency is 48.6 µM (active). On to `Nc1ccc(S(=O)(=O)Nc2nccs2)cc1`, for which the Potency result is “inactive”.

`C=CCOC(=O)C(=C)C`: the Potency result was “inactive”. Same read-out and setting: as for `CCC(O)OC(O)CC` (stereo not given), the entry is “inactive”. With `COc1ccc2c(c1)c(CC(=O)O)c(C)n2C(=O)c1ccc(Cl)cc1`, the Potency entry is “inactive”. The same measure, in the same setting: as for `Cc1c(N(C)C)c(=O)n(-c2ccccc2)n1C`, the entry is “inactive”; as for `Nc1nc2ccccc2[nH]1`, “inactive”. On to `c1ccc2[nH]c(-c3cscn3)nc2c1`, for which the Potency result is “inactive”.

`CCCC(C)=O`: the Potency entry is “inactive”.

As to `COc1cc([C@@H]2c3cc4c(cc3[C@H](O)[C@H]3COC(=O)[C@H]23)OCO4)cc(OC)c1OC`, the “activity change, negative = inhibition” value was -1.45% [at 42.5 µM] (inactive). For the compound `CCc1cccc(O)c1`, the Potency entry is “inactive”. Regarding `CCCCCCCCO`, the Potency result was “inactive”. Same read-out and setting: the value for `CCCCC1(COC(=O)CCC(=O)O)C(=O)N(c2ccccc2)N(c2ccccc2)C1=O` was “inactive”; that for `CCCCOC(=O)COc1ccc(Cl)cc1Cl` was “inactive”. Regarding `CCCOC(=O)c1cc(O)c(O)c(O)c1`, the “activity change, negative = inhibition” value was -18.6% (inactive). Consider `CCCCCCCCCCCCc1ccccc1O`, for which the Potency result was “inactive”.

Take `O=S(=O)(O)NC1CCCCC1`: the Potency result was “inactive”. As to `CCCCNC(=O)NS(=O)(=O)c1ccc(N)cc1`, the Potency result was “inactive”.

Consider `COC(=O)C1CCC(C(=O)OC)CC1` (stereo not given), for which the Potency entry was “inactive”. `CCC(C)OC(=O)c1ccc(O)cc1` (stereo not given): the “activity change, negative = inhibition” value was -3.35% (inactive). Turning to `CCC(O)OCCCOC` (stereo not given), the Potency entry is “inactive”. With `Nc1nc2ncc(CNc3ccc(C(=O)N[C@@H](CCC(=O)O)C(=O)O)cc3)nc2c(=O)[nH]1`, the Potency entry is “inactive”. `OC[C@]1(O)OC[C@@H](O)[C@H](O)[C@@H]1O`: the Potency entry was “inactive”. On the same count and under the same terms, the value for `O=C(O)CN(CC(=O)O)CC(=O)O` was “inactive”; that for `O=C=Nc1ccc(Cc2ccc(N=C=O)cc2)cc1` was “inactive”. As for `CCC(C)(C)C(=O)O[C@H]1C[C@@H](C)C=C2C=C[C@H](C)[C@H](CC[C@@H]3C[C@@H](O)CC(=O)O3)[C@H]21`, the Potency entry is “inactive”. On the same count and under the same terms, as for `CC1(C)NC(=O)NC1=O`, the entry is “inactive”; as for `NCCS(=O)(=O)O`, “inactive”; as for `C#C[C@]1(O)CC[C@H]2[C@@H]3CCC4=CC(=O)CC[C@@H]4[C@H]3CC[C@@]21CC`, “inactive”.

As for `CCc1ccc(CCOc2ccc(CC3SC(=O)NC3=O)cc2)nc1` (stereo not given), the Potency entry is “inactive”. For the compound `CCOCCOCCO`, the Potency result was “inactive”.

On to `COC(=O)CC(=O)OC`, for which the Potency entry is “inactive”.

Take `CC1=C(/C=C/C(C)=C/C=C/C(C)=C/CO)C(C)(C)CCC1`: the Potency entry was “inactive”.

As to `Cn1cc[nH]c1=S`, the Potency entry is “inactive”.
